Measured values as given in PubChem BioAssay AID1347423 (Functional Genomics Laboratory (NCATS/FGL), 2020).
In all, about 52,000 sequences went through this assay and about 210 (0.4%) were called active.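 How the source made its calls: active means gene whose silencing raises cell survival under the drug, median off-target-corrected z-score across its silencing RNAs 2 or more; inactive means the rest.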 Shown is part of a subset that was picked to be rich in actives.

Test: Resistance to Poly (ADP-Ribose) Polymerase inhibitor: Gene Identification via Genome-wide siRNA Screen
Conditions: mouse BRCA2 R2336H ES cells, olaparib, CellTiter-Glo viability; hits give high values
Summary of the method: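 Mouse BRCA2 R2336H ES cells were reverse-transfected with siRNA (20 nM final), treated at 48 h with 500 nM olaparib, and read by CellTiter-Glo after 72 h. Scores: MAD-based z per siRNA, median per gene, seed off-target correction.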

Sequence | z-score
CCACUUUCGCUUUACCAAUTT against C330011M18Rik | 0.267 (inactive)
CCCAUACUAAAAUUGUUGATT against Adam29 | 2.32 (active)
GGAUUUCGACAAUAUGAAGTT against Chrnb2 | 2.24 (active)
CGGACAGAUACAAUAGCUATT against BC057627 | 3.74 (active)
GCACGUAGUAAGAUGUUACTT against Rqcd1 | 2.53 (active)
CCUUAUCCAAGAGUAGGGCTT against AY534250 | 1.03 (inactive)
GCAUCUCACUCGUAAAGGUTT against 4732406D01Rik | -0.389 (inactive)
GGUCUUCUACAACUCGGAATT against Sgpp1 | -0.0398 (active)
GGACCUAUUUCUCUGCUCCTT against E330026B02Rik | -0.251 (inactive)
CCCAAUAAAACUUCCGGGATT against BC021608 | 0.531 (inactive)
CCAACUCUGUUACAUUAUGTT against Fshprh1 | 0.377 (inactive)
GGUUAGGUUGAUGAAUAAGTT against Eif4ebp2 | -0.495 (inactive)
CGUUUUCCACAAAGCAAAATT against Olfr1465 | 0.0226 (inactive)
GGAGAUCGUGCAAUUCAUUTT against Rasl2-9 | -0.53 (inactive)
CCCUCAACUUUCAGAUCAGTT against Ard1 | 0.611 (inactive)
GGUGAUAGUCCACGAGGUUTT against Mbc2 | -1.31 (inactive)
GGUCAUCUAUCGUGUGCUGTT against Lamb2 | 1.09 (inactive)
CCAGAAACAUACGAAGAUUTT against Khdrbs1 | 2.31 (active)
CCGCACAGACCAUAGUAGATT against 1700121L12Rik | 0.0169 (inactive)
CCCACUCCAAACAUCUAAATT against Gadd45b | 0.111 (inactive)
GCCAUUUACAUUCCCAGGGTT against Gm741 | 0.238 (inactive)
GCCACCUUGUUUCUCGAACTT against 1810008A18Rik | 0.925 (inactive)
GUAUCAUACAAUGAUGUCCTT against Olfr176 | 0.628 (inactive)

Sequence | z-score
GCCAUUCCGGCAGUAUUACTT against Pdcd7 | 0.524 (inactive)
GGAACAGGAAUAACAUGACTT against V1re9 | 1.65 (inactive)
GGGUAGCUGGCGAAUCAAATT against Ptpro | 1.43 (inactive)
GGGAGAUCUUUAAGAGAAATT against Tcfap2a | -0.65 (inactive)
CCAGCACUCAAUCCUGUAATT against Olfr305 | -1.73 (inactive)
GCAACAGGUUAGCGAAACCTT against Bid3 | 0.43 (active)
GGGUUUUGUGUAAAAGGUUTT against Olfr584 | 1.72 (active)
GCUUAAAACAGACCAUUUUTT against 1700013G20Rik | 0.824 (inactive)
GGAGCUCAACAAGUUGCUUTT against Hist1h2aa | -0.0931 (inactive)
GGAACAGAAAGCUAUGGAUTT against Surf6 | -0.706 (inactive)
GGAUGGUGACAUGAAAAUCTT against Ifng | -0.37 (inactive)
GGCAUUCGAAGGGACAGAUTT against Arg2 | -0.343 (inactive)
GGACAUUCGUGGUUCCAUCTT against 4833412N02Rik | 0.546 (inactive)
CCAUCUACGUGGGACACAATT against Atp11a | -1.41 (inactive)
CGGCCUGUUAUAAACCUGCTT against 4933409K07Rik | -0.131 (inactive)
GCACCCGGCACUAGAAAAATT against Shoc2 | 0.638 (inactive)
GGUCAAUUAUGAAGAGUUUTT against Calm3 | 1.59 (inactive)
GGAUAAUUCAGACAACAAUTT against Fus | 3.47 (active)
GGAAUUUGACAAACUCAGCTT against Rcn3 | 0.337 (inactive)
GGCAUUUGAAGAUGUUUCUTT against Hmgb3 | 1.56 (active)
GCUCUUCUCGCAUUCCUAUTT against Gpc2 | -0.68 (inactive)
CCUGGCUAAUGACUAGCUCTT against D730046L02Rik | -0.501 (inactive)
CGCAGAAGCUAAUAAACAGTT against Psmb6 | -1.52 (inactive)

Sequence | z-score
GGCUUGGAAGGAUUAGAAGTT against 4930418G15Rik | -0.344 (inactive)
GUCUCUCUUUUAACAUGCUTT against Ceacam13 | 2.49 (inactive)
GUACGUCAUGGGUCACUUCTT against Pomc1 | -0.0856 (inactive)
GCACCUUAAAAAUGAAGAUTT against D12Ertd551e | -0.616 (inactive)
GGACAUAAAAAUACGCCAGTT against Hsf1 | 3.22 (inactive)
GGACAUAAAAGACUUAAAGTT against Actr8 | 3.83 (active)
GGAAGAAUUGAACCACAGGTT against Papolg | 0.756 (inactive)
GCGCAUAUUUUAUCAACUCTT against Plcb3 | 1.31 (active)
CCAAGUUUUUAUGCAGAUATT against Pip5k1a | -1.31 (inactive)
CCUCCGUUUGAUGACUCAATT against Tcte3 | 0.671 (inactive)
GGGCUAUAACCCUGAAGAUTT against Rarg | 1.67 (active)
GGAAGAAAUGGACCAGCUGTT against Brp16 | -1.27 (inactive)
GGAGAUGACGUGAAAACAATT against Srf | 1.93 (inactive)
GAUCUUAUAUGUUGGUGGUTT against V1rc2 | -0.413 (inactive)
CCCUGUCUCCCGCAUAGAATT against Itgb6 | 1.67 (active)
GGCCCAUUGAUCUGUGAUATT against Klk8 | -0.338 (inactive)
GCCGAAUCCGAACAAAACCTT against Tat | 1.35 (active)
GGAGGAGGAGGACUUUGAUTT against 5830417I10Rik | -1.23 (inactive)
GGAAUCGUCUGAGAAAUUCTT against Lgmn | 0.618 (inactive)
GGGUAUCUUCUGGAAAACATT against Angptl4 | 0.203 (inactive)
GGAGGUCCAGCUGUUCAUGTT against Kcnn4 | 2.89 (inactive)
GGUACUCGGUUAUCAUGAATT against Olfr1403 | 1.39 (inactive)
